The text below walks through data of PubChem BioAssay (EPA / NIEHS).

Results filed as inconclusive are left out. Calls of active or inactive are those of the source. Rule for the calls, unless noted: active = hit-call score of the fitted dose curve at least 0.9, where 1 is the maximum; inconclusive = response in the unintended direction; inactive = score below 0.9.

The nature of assay [1]: ATG_TAL_CIS: Attagene CIS-FACTORIAL HepG2 Assay for human TAL Basal Promoter (AID 2282966; active = hit-call score of the fitted dose curve at least 0.9, where 1 is the maximum; inactive = score below 0.9;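 note: background control endpoint measuring basal TAL promoter reporter mRNA not a specific factor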). To be noted: HepG2 Attagene cis-factorial TAL promoter reporter; actives raise or lower the signal. In outline:
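Transiently transfected HepG2 (cis-regulated reporter units), 24 h treatment, mRNA read by fluorescent CE after RT-PCR; bidirectional fit, DMSO baseline.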

Assay [2] is described as follows: ATG_TGFb_CIS: Attagene CIS-FACTORIAL HepG2 Assay for human Transforming Growth Factor (TGF) (AID 2282967; active = hit-call score of the fitted dose curve at least 0.9, where 1 is the maximum; inactive = score below 0.9). The settings on record: HepG2 Attagene CIS TGFb reporter, mRNA transcription; actives raise or lower the signal. In outline:
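Readout: fluorescently labeled reporter cDNA fragments resolved by capillary electrophoresis after RT-PCR. Transfected HepG2 cells dosed for 24 h; endogenous TF activity at TGFB1-linked cis element; gain or loss fitted relative to DMSO.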

The target of assay [3] is Nuclear receptor subfamily 1 group I member 3 (Homo sapiens) (UniProt Q14994). In words: ATG_CAR_TRANS: Attagene TRANS-FACTORIAL HepG2 Assay for human Constitutive Androstane Receptor (CAR) (AID 2282969).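 Note: activators raise reporter mRNA above DMSO so AC50 marks induction.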 The settings on record: HepG2 Attagene TRANS-FACTORIAL CAR reporter. In outline:
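Signal is reporter mRNA induction relative to DMSO, measured 24 h after dosing by RT-PCR with fluorescent primer extension and capillary electrophoresis. Human HepG2 liver cells carried transiently transfected chimeric NR-Gal4/GAL4-UAS reporter constructs.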

Assay [4] deals with Estrogen receptor (Homo sapiens) (UniProt P03372). Kind of assay: ATG_ERa_TRANS: Attagene TRANS-FACTORIAL HepG2 Assay for human Estrogen Receptor alpha (ERa) (AID 2282970). The settings on record: HepG2 Attagene TRANS ERa GAL4 reporter, mRNA. In outline: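 One of 30 multiplexed endpoints from a HepG2 TRANS system, this one reports ERa-Gal4-driven reporter mRNA. Transcripts were quantified 24 hours post-dosing by fluorescent RT-PCR and capillary electrophoresis, with activity scored as induction over DMSO.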

The target in assay [5] is X-box-binding protein 1 (Homo sapiens) (UniProt P17861). In words: ATG_Xbp1_CIS: Attagene CIS-FACTORIAL HepG2 Assay for human X-box Binding Protein 1 (XBP1) (AID 2282972; active = hit-call score of the fitted dose curve at least 0.9, where 1 is the maximum; inactive = score below 0.9). To be noted: HepG2 XBP1 cis-element reporter, Attagene multiplex; actives raise or lower the signal. In outline:
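Human hepatoma HepG2, cis-element reporter system, 24 h treatment; mRNA quantified by RT-PCR/CE fluorescence; fit relative to DMSO.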

Assay [6] is described as follows: ATG_M_19_TRANS: Attagene TRANS-FACTORIAL HepG2 Assay for M19 Transcription Factor (Internal Marker) (AID 2282974). The settings on record: HepG2 Attagene TRANS-FACTORIAL M19 internal marker reporter. In outline:
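Using RT-PCR and capillary electrophoresis, reporter mRNA from transiently transfected human HepG2 cells was quantified following 24 h exposure; activity was fitted in the positive direction against DMSO.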

For assay [7], the target named is Bile acid receptor (Homo sapiens) (UniProt Q96RI1). In words: ATG_FXR_TRANS: Attagene TRANS-FACTORIAL HepG2 Assay for Farnesoid X Receptor (FXR) (AID 2282979).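 Note: hits raise reporter mRNA above DMSO so AC50 marks FXR activation.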 To be noted: HepG2 Attagene TRANS FXR-GAL4 reporter transcription. In outline:
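HepG2 cells transiently transfected with reporter constructs in which a chimeric FXR-GAL4 protein drives a GAL4-UAS reporter; 24 h compound exposure. Reporter mRNA measured by RT-PCR, FAM labelling, HpaI digestion and capillary electrophoresis; gain-of-signal versus DMSO.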

Assay [8] addresses Hepatocyte nuclear factor 4-alpha (Homo sapiens) (UniProt P41235). In words: ATG_HNF4a_TRANS: Attagene TRANS-FACTORIAL HepG2 Assay for human Hepatocyte Nuclear Factor 4 alpha (HNF4a) (AID 2282982). The settings on record: HepG2 HNF4a transactivation reporter, mRNA readout. In outline:
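Activity of an exogenous HNF4a–Gal4 fusion scored as induced GAL4-UAS reporter transcripts after 24 h chemical exposure of transfected human HepG2 cells. Read-out via RT-PCR with 6-FAM labelling and capillary electrophoresis; rise over DMSO baseline.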

The target in assay [9] is Transcriptional activator Myb (Homo sapiens) (UniProt P10242). In words: ATG_Myb_CIS: Attagene CIS-FACTORIAL HepG2 Assay for human Myeloblastosis (Myb) Proto-Oncogene Transcription Factor (AID 2282986; active = hit-call score of the fitted dose curve at least 0.9, where 1 is the maximum; inactive = score below 0.9). To be noted: HepG2 Attagene CIS-FACTORIAL Myb reporter transcription; actives raise or lower the signal. In outline: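 In this HepG2 transient-transfection format, cis-regulated reporter mRNA is quantified 24 h post-dosing by RT-PCR with capillary electrophoresis, fitted bidirectionally to DMSO baseline.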

Assay [10] has as its target Oxysterols receptor LXR-alpha (Homo sapiens) (UniProt Q13133). In words: ATG_LXRa_TRANS: Attagene TRANS-FACTORIAL HepG2 Assay for human Liver X Receptor alpha (LXRa) (AID 2282980). To be noted: HepG2 Attagene TRANS reporter, LXRa transactivation. In outline: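 HepG2 cells were transiently transfected with multiplexed reporter units driven by chimeric LXRa–GAL4 fusion proteins, then dosed for 24 h. Reporter mRNA was quantified by RT-PCR, fluorescent labelling and capillary electrophoresis; gain of signal fitted against DMSO baseline.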

A short description of assay [11]: ATG_M_06_TRANS: Attagene TRANS-FACTORIAL HepG2 Assay for M06 Transcription Factor (Internal Marker) (AID 2282983).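 Note: reporter transcript level by RT-PCR then capillary electrophoresis fluorescence.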 The settings on record: HepG2 Attagene TRANS M06 internal marker reporter. In outline:
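In this multiplexed HepG2 system, compounds are incubated 24 h with cells carrying GAL4-UAS reporter units. Reporter RNA is amplified and resolved by capillary electrophoresis, and induction is scored against DMSO.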

For assay [12], the target named is Nuclear receptor subfamily 4 group A member 2 (Homo sapiens) (UniProt P43354). Kind of assay: ATG_NURR1_TRANS: Attagene TRANS-FACTORIAL HepG2 Assay for human Nuclear Receptor Related Protein 1 (NURR1) (AID 2282985). To be noted: HepG2 Attagene TRANS reporter, mRNA readout. In outline: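 Reporter transcript induction, measured by RT-PCR with fluorescent labelling, HpaI digestion and capillary electrophoresis, after 24 hr dosing of human HepG2 cells transiently expressing an exogenous NR-Gal4 fusion with GAL4-UAS-driven reporters; DMSO as baseline.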

Assay [13] can be described thus: ATG_VDRE_CIS: Attagene CIS-FACTORIAL HepG2 Assay for human Vitamin D Receptor Element (VDRE) (AID 2282968; active = hit-call score of the fitted dose curve at least 0.9, where 1 is the maximum; inactive = score below 0.9). The settings on record: HepG2 VDRE cis-reporter transcription, actives raise or lower the signal. In outline:
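Readout is VDRE-driven reporter mRNA reflecting endogenous factor activity in human HepG2 cells, sampled 24 h post-dose. Quantification used labelled RT-PCR products separated by capillary electrophoresis; bidirectional analysis relative to DMSO.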

Assay [14] is described as follows: ATG_GAL4_TRANS: Attagene TRANS-FACTORIAL HepG2 Assay for GAL4 (Internal Marker) (AID 2282976). The settings on record: HepG2 Attagene TRANS GAL4 internal marker reporter. In outline:
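HepG2 cells transiently transfected with multiplexed GAL4-UAS reporter constructs were dosed for 24 h. Reporter mRNA was measured by RT-PCR, 6-FAM primer extension, HpaI digestion and capillary electrophoresis, and gain of signal was fitted relative to DMSO.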

The target in assay [15] is Oxysterols receptor LXR-beta (Homo sapiens) (UniProt P55055). Kind of assay: ATG_LXRb_TRANS: Attagene TRANS-FACTORIAL HepG2 Assay for human Liver X Receptor beta (LXRb) (AID 2282981). The settings on record: HepG2 Attagene TRANS GAL4-LXRb reporter, mRNA. In outline: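 After 24 h chemical treatment of transfected HepG2 cells carrying exogenous NR-Gal4 chimeras, reporter mRNA was quantified by fluorescent RT-PCR and capillary electrophoresis; activity taken as increase over DMSO controls.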

In assay [16] the target is Glucocorticoid receptor (Homo sapiens) (UniProt P04150). Kind of assay: ATG_GR_TRANS: Attagene TRANS-FACTORIAL HepG2 Assay for human Glucocorticoid Receptor (GR) (AID 2282978).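 Note: activators score as hits since higher reporter transcript over DMSO is fitted.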 The settings on record: HepG2 Attagene TRANS GR reporter, mRNA transcription. In outline:
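Exogenous NR-GAL4 fusion activity was assessed through induced GAL4-UAS reporter transcripts in transfected human HepG2 cells, quantified after 24 h by RT-PCR and fluorescent capillary electrophoresis with DMSO as baseline.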

A short description of assay [17]: ATG_M_32_TRANS: Attagene TRANS-FACTORIAL HepG2 Assay for M32 Transcription Factor (Internal Marker) (AID 2282984).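 Note: transcript level of a background control reporter unit measured by RT-PCR and capillary electrophoresis.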 The settings on record: HepG2 Attagene TRANS M32 internal marker reporter. In outline:
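Internal background reporter in transfected HepG2: after 24 h chemical exposure, RNA reverse-transcribed, reporter cDNA amplified, fluorescently labelled and HpaI-cut, then sized by capillary electrophoresis. Gain of signal fitted against DMSO control.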

Assay [18] has as its target Steroid hormone receptor ERR1 (Homo sapiens) (UniProt P11474). In words: ATG_ERRa_TRANS: Attagene TRANS-FACTORIAL HepG2 Assay for human Estrogen-Related Receptor alpha (ERRa) (AID 2282971). To be noted: HepG2 Attagene TRANS reporter, ERRa transactivation. In outline:
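HepG2 cells transiently transfected with multiplexed GAL4-UAS reporter units reading chimeric ERRa-Gal4 activity; 24 h compound exposure. Reporter mRNA measured by RT-PCR, 6-FAM labelling, HpaI digest and capillary electrophoresis; gain of signal fitted versus DMSO baseline.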

Assay [19] concerns the target Androgen receptor (Homo sapiens) (UniProt P10275). In words: ATG_AR_TRANS: Attagene TRANS-FACTORIAL HepG2 Assay for human Androgen Receptor (AR) (AID 2282973). To be noted: HepG2 Attagene TRANS-FACTORIAL AR reporter transcription. In outline: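 HepG2 cells transiently transfected with multiplexed GAL4-UAS reporter units and chimeric NR-Gal4 fusion; 24 h compound exposure. Reporter mRNA measured by RT-PCR, 6-FAM labelling, HpaI digestion and capillary electrophoresis; gain-of-signal fitted relative to DMSO baseline.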

Sequence of Glucocorticoid receptor (Homo sapiens) (P04150 whole entry, looked up, the tested form may be a part): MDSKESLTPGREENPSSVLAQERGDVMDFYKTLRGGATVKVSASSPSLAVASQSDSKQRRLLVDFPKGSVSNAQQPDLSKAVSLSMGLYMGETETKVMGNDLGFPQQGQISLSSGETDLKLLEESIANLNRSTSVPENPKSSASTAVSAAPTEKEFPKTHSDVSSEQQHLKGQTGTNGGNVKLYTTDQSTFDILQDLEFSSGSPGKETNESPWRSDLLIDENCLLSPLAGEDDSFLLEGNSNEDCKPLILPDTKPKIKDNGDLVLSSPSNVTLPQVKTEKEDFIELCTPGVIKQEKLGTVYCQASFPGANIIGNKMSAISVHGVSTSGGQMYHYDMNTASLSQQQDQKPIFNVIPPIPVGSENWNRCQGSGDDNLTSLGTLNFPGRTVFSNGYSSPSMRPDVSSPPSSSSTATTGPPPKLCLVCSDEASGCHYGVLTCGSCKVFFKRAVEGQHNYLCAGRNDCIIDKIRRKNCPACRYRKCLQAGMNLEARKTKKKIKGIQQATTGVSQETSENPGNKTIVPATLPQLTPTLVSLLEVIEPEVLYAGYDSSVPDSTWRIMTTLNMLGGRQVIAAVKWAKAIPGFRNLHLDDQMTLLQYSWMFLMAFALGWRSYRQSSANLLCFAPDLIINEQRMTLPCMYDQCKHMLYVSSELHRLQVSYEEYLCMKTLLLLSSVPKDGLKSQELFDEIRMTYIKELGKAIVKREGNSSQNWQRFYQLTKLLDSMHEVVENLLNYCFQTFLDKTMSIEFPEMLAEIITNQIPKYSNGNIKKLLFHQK
Sequence of Nuclear receptor subfamily 1 group I member 3 (Homo sapiens) (Q14994 whole entry, looked up, the tested form may be a part): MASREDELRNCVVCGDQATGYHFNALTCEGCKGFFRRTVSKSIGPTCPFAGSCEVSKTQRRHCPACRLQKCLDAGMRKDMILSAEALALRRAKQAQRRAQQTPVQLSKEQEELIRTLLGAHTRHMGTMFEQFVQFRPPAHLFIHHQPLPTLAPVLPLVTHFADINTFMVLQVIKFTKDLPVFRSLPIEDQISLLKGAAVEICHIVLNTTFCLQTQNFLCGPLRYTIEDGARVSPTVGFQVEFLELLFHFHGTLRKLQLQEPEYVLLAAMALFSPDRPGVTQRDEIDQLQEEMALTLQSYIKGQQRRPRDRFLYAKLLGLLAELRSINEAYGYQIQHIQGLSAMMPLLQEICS
Sequence of X-box-binding protein 1 (Homo sapiens) (P17861 whole entry, looked up): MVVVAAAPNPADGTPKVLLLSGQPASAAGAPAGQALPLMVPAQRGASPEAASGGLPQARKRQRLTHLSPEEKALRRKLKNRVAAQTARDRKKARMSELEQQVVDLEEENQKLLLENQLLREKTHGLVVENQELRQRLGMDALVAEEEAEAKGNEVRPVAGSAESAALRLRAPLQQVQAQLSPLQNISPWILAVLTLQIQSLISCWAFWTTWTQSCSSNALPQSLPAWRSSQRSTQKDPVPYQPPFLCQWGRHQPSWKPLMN
Sequence of Hepatocyte nuclear factor 4-alpha (Homo sapiens) (P41235 whole entry, looked up, the tested form may be a part): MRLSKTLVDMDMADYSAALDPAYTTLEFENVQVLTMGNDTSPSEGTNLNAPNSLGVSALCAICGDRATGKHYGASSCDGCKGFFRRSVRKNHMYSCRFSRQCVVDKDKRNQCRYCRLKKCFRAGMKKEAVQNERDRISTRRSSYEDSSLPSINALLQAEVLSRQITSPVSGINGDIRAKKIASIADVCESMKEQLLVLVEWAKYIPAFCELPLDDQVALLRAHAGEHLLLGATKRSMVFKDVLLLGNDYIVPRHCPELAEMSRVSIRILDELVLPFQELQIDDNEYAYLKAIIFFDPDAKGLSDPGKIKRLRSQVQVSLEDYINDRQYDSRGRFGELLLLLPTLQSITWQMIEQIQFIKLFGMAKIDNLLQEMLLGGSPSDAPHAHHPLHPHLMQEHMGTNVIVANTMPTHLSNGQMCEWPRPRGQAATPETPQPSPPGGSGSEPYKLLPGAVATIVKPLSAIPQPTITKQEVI
Sequence of Nuclear receptor subfamily 4 group A member 2 (Homo sapiens) (P43354 whole entry, looked up, the tested form may be a part): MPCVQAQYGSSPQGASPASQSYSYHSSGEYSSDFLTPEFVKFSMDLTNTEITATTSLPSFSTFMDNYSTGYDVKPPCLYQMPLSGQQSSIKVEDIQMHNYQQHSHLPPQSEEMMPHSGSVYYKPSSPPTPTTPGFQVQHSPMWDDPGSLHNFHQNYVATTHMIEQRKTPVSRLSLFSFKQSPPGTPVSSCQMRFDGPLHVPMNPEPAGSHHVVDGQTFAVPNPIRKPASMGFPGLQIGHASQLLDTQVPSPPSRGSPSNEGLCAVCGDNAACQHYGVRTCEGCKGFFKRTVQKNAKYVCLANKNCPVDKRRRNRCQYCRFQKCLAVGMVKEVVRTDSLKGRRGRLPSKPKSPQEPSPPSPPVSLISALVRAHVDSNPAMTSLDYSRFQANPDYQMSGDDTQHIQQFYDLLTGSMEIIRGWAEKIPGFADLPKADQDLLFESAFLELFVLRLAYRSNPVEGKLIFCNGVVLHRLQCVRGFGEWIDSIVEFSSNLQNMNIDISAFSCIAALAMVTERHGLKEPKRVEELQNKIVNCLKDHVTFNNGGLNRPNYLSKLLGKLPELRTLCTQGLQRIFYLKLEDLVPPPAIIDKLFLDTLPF
Sequence of Oxysterols receptor LXR-beta (Homo sapiens) (P55055 whole entry, looked up, the tested form may be a part): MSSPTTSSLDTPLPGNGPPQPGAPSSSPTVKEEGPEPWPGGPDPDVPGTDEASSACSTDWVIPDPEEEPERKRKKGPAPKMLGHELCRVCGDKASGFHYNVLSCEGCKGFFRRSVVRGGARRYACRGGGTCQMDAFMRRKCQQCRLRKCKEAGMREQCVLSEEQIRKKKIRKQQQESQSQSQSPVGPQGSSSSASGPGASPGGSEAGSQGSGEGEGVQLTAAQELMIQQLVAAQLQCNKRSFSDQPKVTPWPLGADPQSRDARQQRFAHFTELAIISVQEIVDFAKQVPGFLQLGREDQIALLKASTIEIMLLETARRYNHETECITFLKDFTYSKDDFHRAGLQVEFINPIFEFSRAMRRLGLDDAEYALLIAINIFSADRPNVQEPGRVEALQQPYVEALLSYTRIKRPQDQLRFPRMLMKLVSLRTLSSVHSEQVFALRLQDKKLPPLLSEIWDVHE
Sequence of Transcriptional activator Myb (Homo sapiens) (P10242 whole entry, looked up): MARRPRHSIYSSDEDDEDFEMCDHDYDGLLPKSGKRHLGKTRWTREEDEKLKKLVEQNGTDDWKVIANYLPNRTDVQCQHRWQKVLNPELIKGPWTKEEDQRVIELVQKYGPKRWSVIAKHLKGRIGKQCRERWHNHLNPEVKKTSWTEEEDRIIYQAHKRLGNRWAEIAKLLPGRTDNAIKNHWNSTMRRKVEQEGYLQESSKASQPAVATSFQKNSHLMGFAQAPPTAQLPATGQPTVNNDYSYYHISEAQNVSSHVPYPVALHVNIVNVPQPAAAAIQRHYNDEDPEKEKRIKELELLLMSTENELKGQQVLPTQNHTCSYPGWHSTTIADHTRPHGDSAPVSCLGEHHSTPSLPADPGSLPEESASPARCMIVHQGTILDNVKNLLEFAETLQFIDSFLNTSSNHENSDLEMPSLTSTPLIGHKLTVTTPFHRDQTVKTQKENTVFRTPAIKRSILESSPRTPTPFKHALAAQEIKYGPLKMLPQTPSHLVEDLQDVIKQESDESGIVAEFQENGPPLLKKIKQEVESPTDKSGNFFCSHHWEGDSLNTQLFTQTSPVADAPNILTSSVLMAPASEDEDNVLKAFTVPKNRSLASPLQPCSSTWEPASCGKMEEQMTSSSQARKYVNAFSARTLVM
Sequence of Oxysterols receptor LXR-alpha (Homo sapiens) (Q13133 whole entry, looked up, the tested form may be a part): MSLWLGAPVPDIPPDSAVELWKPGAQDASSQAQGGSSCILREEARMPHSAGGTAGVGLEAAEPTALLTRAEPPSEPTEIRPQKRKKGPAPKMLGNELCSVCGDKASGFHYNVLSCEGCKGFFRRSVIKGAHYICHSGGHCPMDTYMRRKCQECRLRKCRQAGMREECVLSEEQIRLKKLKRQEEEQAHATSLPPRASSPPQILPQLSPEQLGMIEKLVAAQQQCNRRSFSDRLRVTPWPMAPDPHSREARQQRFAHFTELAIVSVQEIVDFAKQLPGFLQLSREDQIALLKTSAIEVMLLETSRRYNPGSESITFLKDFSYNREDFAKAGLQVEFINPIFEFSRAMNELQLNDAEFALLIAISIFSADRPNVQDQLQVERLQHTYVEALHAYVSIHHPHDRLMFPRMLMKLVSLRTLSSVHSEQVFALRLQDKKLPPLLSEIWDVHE
Sequence of Androgen receptor (Homo sapiens) (P10275 whole entry, looked up, the tested form may be a part): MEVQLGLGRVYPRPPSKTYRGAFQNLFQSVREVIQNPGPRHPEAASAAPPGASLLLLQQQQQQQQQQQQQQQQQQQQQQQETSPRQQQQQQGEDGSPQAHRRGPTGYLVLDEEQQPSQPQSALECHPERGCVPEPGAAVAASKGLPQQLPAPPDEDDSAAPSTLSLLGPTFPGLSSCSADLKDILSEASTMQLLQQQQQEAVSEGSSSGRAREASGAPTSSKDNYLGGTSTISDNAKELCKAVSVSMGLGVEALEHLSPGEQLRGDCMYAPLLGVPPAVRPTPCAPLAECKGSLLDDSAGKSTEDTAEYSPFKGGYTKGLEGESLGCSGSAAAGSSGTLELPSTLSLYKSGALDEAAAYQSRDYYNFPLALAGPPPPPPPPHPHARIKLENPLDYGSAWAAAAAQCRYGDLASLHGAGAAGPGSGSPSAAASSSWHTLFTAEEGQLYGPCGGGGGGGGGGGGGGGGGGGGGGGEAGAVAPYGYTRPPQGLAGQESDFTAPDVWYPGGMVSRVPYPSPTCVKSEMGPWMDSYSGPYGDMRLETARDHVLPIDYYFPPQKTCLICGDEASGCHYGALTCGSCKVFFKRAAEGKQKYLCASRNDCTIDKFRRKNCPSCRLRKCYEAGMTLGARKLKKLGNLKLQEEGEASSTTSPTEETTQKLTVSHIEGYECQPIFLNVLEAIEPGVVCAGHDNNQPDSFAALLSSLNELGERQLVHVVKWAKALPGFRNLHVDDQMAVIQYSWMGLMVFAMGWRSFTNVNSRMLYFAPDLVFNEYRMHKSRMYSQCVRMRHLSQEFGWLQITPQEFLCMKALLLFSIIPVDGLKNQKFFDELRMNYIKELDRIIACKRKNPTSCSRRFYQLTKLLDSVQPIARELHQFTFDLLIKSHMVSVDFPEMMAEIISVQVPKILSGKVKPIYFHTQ

In the case of `O=C(O)Cc1ccccc1`, the outcome in assay [1], in [2], in [3], in assay [4], in assay [5] and in assay [6] was inactive. The outcome in assay [7], in assay [8] and in [9] was inactive.

A word on the AC50: it is the concentration giving half of the maximal activity seen. Consider `Nc1ccc(N=Nc2ccc(-c3ccc(N=Nc4c(S(=O)(=O)O)cc5cc(S(=O)(=O)O)c(N=Nc6ccccc6)c(O)c5c4N)cc3)cc2)c(N)c1`, for which the outcome in [1], in assay [2], in assay [3], in [5], in assay [10] and in assay [8] was inactive. Also, the outcome in assay [11], in assay [12] and in assay [9] was inactive. Besides, the concentration at half-maximal activity (AC50) in [4] was 19.9 µM (active).

`OCC(O)CCl` (stereo not drawn): the call in [1], in [2], in [13], in assay [5], in [14] and in [15] was inactive. Also, the call in [11], in assay [12] and in assay [9] was inactive.

Consider `CC(C)(c1ccc(OCC2CO2)cc1)c1ccc(OCC2CO2)cc1` (stereo not drawn), for which the half-maximal activity concentration (AC50) in [1] was 23.2 µM (active); in [13], 24.9 µM (active); in [5], 24.4 µM (active). For the same molecule, the call in assay [2], in assay [6], in [16], in assay [15], in [17] and in [12] was inactive. Moreover, the result in assay [9] was inactive.

Take `Clc1ccc(C2(Cn3cncn3)CC(Br)CO2)c(Cl)c1` (stereo not drawn): the molecule was classed as inactive in assay [1], in assay [2], in assay [5], in assay [16], in assay [7] and in [8]. The result in assay [11], in [17], in [12] and in assay [9] was inactive. The AC50 in [13] was 6.89 µM (active).

Regarding `COP(=S)(OC)Oc1c(Cl)cc(C)cc1Cl`, the call in assay [1], in assay [2], in assay [3], in [18], in assay [5] and in assay [6] was inactive. Moreover, the outcome in [14], in assay [17], in assay [12] and in assay [9] was inactive.

`CC12CC1(C)C(=O)N(c1cc(Cl)cc(Cl)c1)C2=O` (stereo not drawn): the molecule was classed as inactive in [1], in assay [2], in [3], in assay [5], in assay [19] and in assay [6]. The call in [14], in assay [16], in assay [10], in assay [8], in assay [11] and in assay [17] was inactive. In addition, the outcome in assay [12] and in assay [9] was inactive.

For `CCCCCCCCSC(=O)Oc1cc(Cl)nnc1-c1ccccc1`, the results for the concentration at half-maximal activity (AC50) in assay [1], in assay [2] and in assay [13] were 71.3 µM (active), 152 µM (active) and 100 µM (active), respectively. For the same molecule, the molecule was called inactive in assay [5], in assay [6], in assay [12] and in assay [9].

Consider `O=C(NCO)NCO`, for which the outcome in assay [1], in assay [2], in assay [13], in assay [5], in assay [15] and in assay [8] was inactive. In addition, the molecule was classed as inactive in assay [11] and in assay [9].
